PubChem BioAssay (EPA / NIEHS)
Calls of active or inactive are those of the source. How the source made its calls: active means hit-call score of the fitted dose curve at least 0.9, where 1 is the maximum; inactive means score below 0.9.

Experiments:
Conditions in all cases: mRNA level, 48 h; actives raise or lower the signal
[1] = read-out: Cytochrome P450 (CYP24A1), CYP24A1 (gene 1591); assay: LTEA_HepaRG_CYP24A1: Life Technologies and Expression Analysis (LTEA) Assay for Cytochrome P450 (CYP24A1) using HepaRG (AID 2283478)
In short: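 qRT-PCR read-out: CYP24A1 transcript levels normalized to three housekeeping genes, bidirectional curve fits against 0.5% DMSO baseline. Human HepaRG cells treated 48 h with chemicals at eight concentrations from 100 uM in half-log steps.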

[2] = read-out: Cytochrome P450 (CYP1A2), CYP1A2 (gene 1544); assay: LTEA_HepaRG_CYP1A2: Life Technologies and Expression Analysis (LTEA) Assay for Cytochrome P450 (CYP1A2) using HepaRG (AID 2283479)
In short: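 HepaRG, 48 h exposure, top 100 uM, half-log 8-pt, 0.5% DMSO vehicle, duplicates. Readout: TaqMan qRT-PCR of CYP1A2 mRNA, housekeeping-normalized (ACTB/GAPDH/POLR2A). Gain/loss fit relative to DMSO baseline.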

[3] = read-out: cysteine-aspartic acid protease (CASP8), CASP8 (gene 841); assay: LTEA_HepaRG_CASP8: Life Technologies and Expression Analysis (LTEA) Assay for cysteine-aspartic acid protease (CASP8) using HepaRG (AID 2283480)
In short: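 qRT-PCR readout of CASP8 mRNA, normalized to three housekeeping genes, after 48 h chemical exposure of HepaRG cells; 8-point half-log series, top 100 uM, 0.5% DMSO vehicle. Bidirectional curve fitting against DMSO baseline.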

[4] = read-out: Cytochrome P450 (CYP2B6), CYP2B6 (gene 1555); assay: LTEA_HepaRG_CYP2B6: Life Technologies and Expression Analysis (LTEA) Assay for Cytochrome P450 (CYP2B6) using HepaRG (AID 2283481)
In short: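 Read-out is CYP2B6 mRNA by TaqMan qRT-PCR, normalized to three housekeeping genes and fitted bidirectionally against 0.5% DMSO baseline. Human HepaRG cells received test chemicals for 48 h, top concentration 100 uM, half-log dilutions.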

CYP2C9 (gene 1559) = assay: LTEA_HepaRG_CYP2C9: Life Technologies and Expression Analysis (LTEA) Assay for CYP2C9 using HepaRG (AID 2283484)
In short: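 HepaRG, 48 h dosing, 8-pt half-log series, top 100 uM, 0.5% DMSO vehicle. Read-out: CYP2C9 transcript by TaqMan qRT-PCR, housekeeping-normalized (ACTB/GAPDH/POLR2A). Gain or loss fitted vs DMSO baseline.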

CYP2E1 (gene 1571) = assay: LTEA_HepaRG_CYP2E1: Life Technologies and Expression Analysis (LTEA) Assay for CYP2E1 using HepaRG (AID 2283485)
In short: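 CYP2E1 transcript was measured by TaqMan qRT-PCR in human HepaRG cultures after 48 h chemical exposure (top 100 uM, half-log steps, 0.5% DMSO vehicle). Housekeeping-gene normalization; gain or loss fitted relative to DMSO baseline.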

CYP4A11 (gene 1579) = assay: LTEA_HepaRG_CYP4A11: Life Technologies and Expression Analysis (LTEA) Assay for CYP4A11 using HepaRG (AID 2283486)
In short: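 CYP4A11 transcript levels were quantified by TaqMan qRT-PCR after HepaRG human liver cells were treated for 48 hours with test chemicals (top 100 uM, half-log dilutions, 0.5% DMSO). Gain or loss of signal was fitted relative to DMSO.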

[5] = read-out: Cytochrome P450 3A4 (Homo sapiens) (UniProt P08684); assay: LTEA_HepaRG_CYP3A4: Life Technologies and Expression Analysis (LTEA) Assay for CYP3A4 using HepaRG (AID 2283487)
In short: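 HepaRG, 48 h exposure, 8-pt CRC from 100 uM (half-log), 0.5% DMSO, duplicates; serum-free induction medium. Readout: CYP3A4 mRNA, qRT-PCR, ACTB/GAPDH/POLR2A normalization. Bidirectional fit vs DMSO.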

[6] = read-out: DNA damage-inducible transcript 3 (DDIT3), DDIT3 (gene 1649); assay: LTEA_HepaRG_DDIT3: Life Technologies and Expression Analysis (LTEA) Assay for DNA damage-inducible transcript 3 (DDIT3) using HepaRG (AID 2283488)
In short: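 qRT-PCR readout (Fluidigm TaqMan), housekeeping-normalized to ACTB, GAPDH, POLR2A. HepaRG cells, 48 h exposure, 8-point half-log series from 100 uM in 0.5% DMSO, duplicates. Gain or loss of signal fitted against DMSO baseline.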

[7] = read-out: Early growth response protein 1 (EGR1) transcription factor, EGR1 (gene 1958); assay: LTEA_HepaRG_EGR1: Life Technologies and Expression Analysis (LTEA) Assay for Early growth response protein 1 (EGR1) transcription factor using HepaRG (AID 2283490)
In short: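 HepaRG, 48 h exposure, 8-pt half-log series from 100 uM, 0.5% DMSO vehicle; EGR1 transcript by TaqMan qRT-PCR (Fluidigm array), housekeeping-normalized; bidirectional fit relative to DMSO baseline.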

[8] = read-out: Ezrin (EZR), EZR (gene 7430); assay: LTEA_HepaRG_EZR: Life Technologies and Expression Analysis (LTEA) Assay for Ezrin (EZR) using HepaRG (AID 2283491)
In short: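 Read-out is EZR transcript level by qRT-PCR, normalized to three housekeeping genes and fitted bidirectionally against the DMSO control. Human HepaRG cells received test chemicals for 48 h at eight half-log concentrations up to 100 uM in 0.5% DMSO.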

[9] = read-out: Cytochrome P450 3A7 (Homo sapiens) (UniProt P24462); assay: LTEA_HepaRG_CYP3A7: Life Technologies and Expression Analysis (LTEA) Assay for CYP3A7 using HepaRG (AID 2283492)
In short: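 CYP3A7 transcript levels were read by TaqMan qRT-PCR on Fluidigm arrays after 48 h chemical exposure of human HepaRG cells, with housekeeping-gene normalisation. Eight half-log concentrations up to 100 uM in 0.5% DMSO were tested in duplicate.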

CYP3A5 (gene 1577) = assay: LTEA_HepaRG_CYP3A5: Life Technologies and Expression Analysis (LTEA) Assay for CYP3A5 using HepaRG (AID 2283493)
In short: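 qRT-PCR read-out: CYP3A5 transcript in HepaRG lysates, housekeeping-normalized (ACTB/GAPDH/POLR2A), fitted bidirectionally against 0.5% DMSO baseline. Exposure 48 h, eight half-log concentrations up to 100 uM, duplicates.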

[10] = read-out: Fatty Acid-Binding Protein 1 (FABP1), FABP1 (gene 2168); assay: LTEA_HepaRG_FABP1: Life Technologies and Expression Analysis (LTEA) Assay for Fatty Acid-Binding Protein 1 (FABP1) using HepaRG (AID 2283494)
In short: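 qRT-PCR readout of FABP1 transcript (normalized to three housekeeping genes) after 48 h chemical exposure of HepaRG cells; eight concentrations, half-log steps, max 100 uM, 0.5% DMSO vehicle; gain or loss fitted relative to DMSO baseline.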

[11] = read-out: Cytochrome P450 4A22 (Homo sapiens) (UniProt Q5TCH4); assay: LTEA_HepaRG_CYP4A22: Life Technologies and Expression Analysis (LTEA) Assay for Cytochrome P450 4A22 (CYP4A22) using HepaRG (AID 2283495)
In short: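 HepaRG, 48 h post-plating -> serum-free induction medium; dosed 48 h, duplicate, 8 conc. (100 uM top, half-log), 0.5% DMSO. Readout: CYP4A22 mRNA by qRT-PCR, ACTB/GAPDH/POLR2A normalization; gain/loss fit relative to DMSO.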

[12] = read-out: Cytochrome P450 7A1 (Homo sapiens) (UniProt P22680); assay: LTEA_HepaRG_CYP7A1: Life Technologies and Expression Analysis (LTEA) Assay for Cytochrome P450 7A1 (CYP7A1) using HepaRG (AID 2283496)
In short: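 Using 0.5% DMSO as vehicle and baseline, chemicals were tested in duplicate over an 8-point range from 100 uM on HepaRG cells for 48 h; qRT-PCR signals were normalised to ACTB, GAPDH and POLR2A.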

[13] = read-out: Pro-epidermal growth factor (Homo sapiens) (UniProt P01133); assay: LTEA_HepaRG_EGF: Life Technologies and Expression Analysis (LTEA) Assay for Epidermal growth factor (EGF) using HepaRG (AID 2283489)
In short: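 qRT-PCR readout of EGF transcript after 48 h chemical exposure of HepaRG cells; eight concentrations from 100 uM down in half-log steps, duplicate wells, 0.5% DMSO vehicle. Bidirectional curve fitting against DMSO baseline.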

[14] = read-out: Cytochrome P450 2C19 (Homo sapiens) (UniProt P33261); assay: LTEA_HepaRG_CYP2C19: Life Technologies and Expression Analysis (LTEA) Assay for CYP2C19 using HepaRG (AID 2283482)
In short: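 HepaRG, 48 h chemical exposure, 8-pt half-log series from 100 uM in 0.5% DMSO, duplicates. Readout: CYP2C19 mRNA by TaqMan qRT-PCR, housekeeping-normalized. Bidirectional fit vs DMSO baseline; phenobarbital 1mM as induction control.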

CYP2C8 (gene 1558) = assay: LTEA_HepaRG_CYP2C8: Life Technologies and Expression Analysis (LTEA) Assay for CYP2C8 using HepaRG (AID 2283483)
In short: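 HepaRG (human liver line), 48 h chemical exposure, 8-pt half-log series from 100 uM, 0.5% DMSO vehicle. Readout: CYP2C8 transcript by qRT-PCR, housekeeping-normalized. Bidirectional fit vs DMSO baseline.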

[15] = read-out: Glutathione S-Transferase (GSTA2), GSTA2 (gene 2939); assay: LTEA_HepaRG_GSTA2: Life Technologies and Expression Analysis (LTEA) Assay for Glutathione S-Transferase (GSTA2) using HepaRG (AID 2283497)
In short: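 qRT-PCR readout of GSTA2 transcript, normalized to three housekeeping genes, fitted bidirectionally against 0.5% DMSO baseline. Differentiated HepaRG cells received compound for 48 h at 8 concentrations (top 100 uM, half-log steps).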

Measured: AC50

Chain of Cytochrome P450 3A4 (Homo sapiens) (P08684 whole entry, looked up): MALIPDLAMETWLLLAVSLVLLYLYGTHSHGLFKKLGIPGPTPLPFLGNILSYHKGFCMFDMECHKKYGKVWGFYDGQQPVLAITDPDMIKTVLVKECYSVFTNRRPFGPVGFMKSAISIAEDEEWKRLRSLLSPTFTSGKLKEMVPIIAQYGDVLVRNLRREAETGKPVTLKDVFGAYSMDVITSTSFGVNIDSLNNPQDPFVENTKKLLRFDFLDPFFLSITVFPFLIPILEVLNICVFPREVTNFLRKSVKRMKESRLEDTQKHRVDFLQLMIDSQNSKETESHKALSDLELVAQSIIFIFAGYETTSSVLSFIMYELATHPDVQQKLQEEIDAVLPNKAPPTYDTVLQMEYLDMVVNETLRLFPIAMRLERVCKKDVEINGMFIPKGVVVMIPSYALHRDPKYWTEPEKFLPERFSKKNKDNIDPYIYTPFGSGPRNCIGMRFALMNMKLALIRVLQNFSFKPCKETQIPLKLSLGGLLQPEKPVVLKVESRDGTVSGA
Chain of Cytochrome P450 2C19 (Homo sapiens) (P33261 whole entry, looked up): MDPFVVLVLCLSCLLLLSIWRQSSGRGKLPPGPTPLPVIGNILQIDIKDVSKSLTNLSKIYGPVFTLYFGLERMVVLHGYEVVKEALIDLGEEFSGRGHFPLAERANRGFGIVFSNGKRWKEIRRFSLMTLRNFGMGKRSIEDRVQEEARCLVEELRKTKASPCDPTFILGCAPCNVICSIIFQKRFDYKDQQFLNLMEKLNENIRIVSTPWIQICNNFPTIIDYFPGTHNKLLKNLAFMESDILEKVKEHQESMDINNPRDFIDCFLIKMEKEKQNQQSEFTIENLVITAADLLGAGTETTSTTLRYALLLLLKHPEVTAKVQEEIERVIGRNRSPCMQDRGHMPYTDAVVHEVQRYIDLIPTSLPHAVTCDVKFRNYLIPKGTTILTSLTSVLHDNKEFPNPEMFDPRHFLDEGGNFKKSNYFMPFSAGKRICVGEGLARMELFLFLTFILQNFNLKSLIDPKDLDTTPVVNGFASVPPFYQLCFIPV
Chain of Cytochrome P450 3A7 (Homo sapiens) (P24462 whole entry, looked up): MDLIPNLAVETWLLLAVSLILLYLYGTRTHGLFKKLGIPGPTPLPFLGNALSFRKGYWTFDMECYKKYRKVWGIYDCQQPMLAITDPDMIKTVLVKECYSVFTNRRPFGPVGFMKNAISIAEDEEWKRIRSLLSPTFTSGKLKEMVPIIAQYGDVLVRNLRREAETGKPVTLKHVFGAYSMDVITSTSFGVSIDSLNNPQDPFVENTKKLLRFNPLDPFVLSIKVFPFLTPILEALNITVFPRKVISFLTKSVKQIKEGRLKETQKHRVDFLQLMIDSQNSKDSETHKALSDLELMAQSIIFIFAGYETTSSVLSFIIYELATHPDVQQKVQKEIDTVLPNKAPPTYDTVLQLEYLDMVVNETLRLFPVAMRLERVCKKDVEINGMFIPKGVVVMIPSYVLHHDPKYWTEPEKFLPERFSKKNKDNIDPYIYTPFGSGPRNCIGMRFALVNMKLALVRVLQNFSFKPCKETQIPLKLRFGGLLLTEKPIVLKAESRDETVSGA

Nc1ccc(S(=O)(=O)c2ccc(N)cc2)cc1
active: [1] 12.7 µM | [4] 32.4 µM | CYP2E1 (gene 1571) 5.9 µM
not listed: [13] | [14] | CYP2C8 (gene 1558) | [15]
inactive: all other assays above

CCCCN(CCCC)CCCC
not listed: [14] | CYP2C8 (gene 1558) | [15]
inactive: all other assays above

CC(=O)C(C)=CC1C(C)=CCCC1(C)C (configuration not stated)
not listed: [4] | CYP2C9 (gene 1559) | [15]
inactive: all other assays above

Cc1oc(-c2ccccc2)nc1CCOc1cccc2c1ccn2CCC(=O)O
inactive: [1] | [2] | [13] | CYP3A5 (gene 1577)
active: [3] 50 µM | [14] 83.4 µM | CYP2C8 (gene 1558) 80.5 µM | CYP2C9 (gene 1559) 77.9 µM | CYP2E1 (gene 1571) 62.6 µM | CYP4A11 (gene 1579) 85.9 µM | [5] 80.1 µM | [6] 79.2 µM | [7] 4.76 µM | [8] 9.92 µM | [9] 11.4 µM | [10] 87.6 µM | [11] 85.2 µM | [12] 82.3 µM

COc1ccc(C)cc1N
not listed: [4]
inactive: all other assays above

Cc1ccc2ncccc2c1
active: [4] 13.2 µM
not listed: CYP2C9 (gene 1559) | [14] | CYP2C8 (gene 1558)
inactive: all other assays above

Cc1nc(-c2ccc3c(c2)CCN(CCC2CCC(NC(=O)/C=C/c4ccc(F)cc4)CC2)CC3)no1 (configuration not stated)
not listed: [14] | CYP2C8 (gene 1558)
inactive: all other assays above
